Laboratory results as given in PubChem BioAssay (NCATS).

Test: qHTS drug screen for cell cycle checkpoint inhibitors in PARPi-resistant BRCA-mutant ovarian cancer cell lines. (AID 1963452)
Settings: PEO1/OlaR viability, CellTiter-Glo luminescence, 96 h; measured here: PEO4 Z-AUC; stronger effect = lower value
Summary of the method: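 PEO1, PEO4 and PEO1/OlaR ovarian cancer cells, 600 per well, exposed 96 h at 37C to a dilution series. Viability read by CellTiter-Glo luminescence, normalized to DMSO and empty wells; activity summarized as Z-AUC.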

| SMILES | Z-AUC |
| --- | --- |
| O=C(O)C1=CO[C@@H](O[C@@H]2O[C@H](CO)[C@@H](O)[C@H](O)[C@H]2O)[C@@H]2C(CO)=CC[C@H]12 | 1.61 |
| O=C(NCC(=O)N1CCCC1)Nc1ccc2cnccc2c1 | -1.01 |
| CN1CCN(C2CCN(C(=O)Nc3cc(Oc4ccc(NC(=O)C5(C(=O)Nc6ccc(F)cc6)CC5)c(F)c4)ccn3)CC2)CC1 | -0.114 |
| COCC(=O)NC/C=C/c1ccc2ncnc(Nc3ccc(Oc4ccc(C)nc4)c(C)c3)c2c1 | -0.0701 |
| Cc1nc(-c2cn3c(n2)-c2ccc(-c4cnn(C(C)(C)C(N)=O)c4)cc2OCC3)n(C(C)C)n1 | -0.716 |
| O=C(c1c(F)ccc(NS(=O)(=O)N2CC[C@@H](F)C2)c1F)c1c[nH]c2ncc(-c3cnc(C4CC4)nc3)cc12 | 0.486 |
| CC[C@@H](C)Nc1cc(C(=O)NC2CC3CCC(C2)N3c2ccc(C(=O)C3CC3)cn2)c(C)cc1C(N)=O (stereo partly drawn) | -0.342 |
| O=C(Nc1ccnc(NC(=O)C2CC2)c1)c1c(Cl)cccc1Cl | -0.923 |
| O=c1[nH]c([C@@H]2CCCN2)nc2c1oc1ccc(Cl)cc12 | 1.1 |
| OC(c1ccc(-c2ccc(CN3CCN(Cc4ccncc4)CC3)cc2)c(F)c1)(C(F)(F)F)C(F)(F)F | -0.000497 |
| C1=C/COCc2cc(ccc2OCCN2CCCC2)Nc2nccc(n2)-c2cccc(c2)COC/1 | -0.941 |
| C=CC(=O)Nc1cccc(Nc2nc(Nc3ccc(OCCOC)cc3)ncc2F)c1 | -1.08 |
| COc1ccc(CNc2nc(N(CCO)CCO)nc3c2ncn3C(C)C)cc1 | -0.51 |
| COc1c(C)cc(NC(=O)c2nn(Cc3ccc(F)cc3)c3c2CN(C(=O)c2ccc[nH]2)C[C@]3(C)C(N)=O)cc1C | -0.568 |
| CN1CC[C@@H](c2c(O)cc(O)c3c(=O)cc(-c4ccc(C(F)(F)F)cc4Cl)oc23)[C@@H]1CO | 0.604 |
| CCCC1(CCC)CCC2(CCN(CCCN(CC)CC)C2)CC1 | -1.83 |
| Cc1cc(-c2cc(OC(=O)c3ccccc3)ccc2Cl)cc2nnc(Nc3ccc(OCCN4CCCC4)cc3)nc12 | -1.13 |
| Cc1c(NC(=O)c2cc3c(s2)CCCC3)cccc1-c1cn(C)c(=O)c(Nc2ccc(C3C(=O)N(C)CCN3C)cc2)n1 (stereo not drawn) | 0.277 |
| CCn1nc(C2CCN(C(=O)CCO)CC2)nc1-c1cnc(N)c(-c2nnc(C(C)(C)C)o2)n1 | 0.568 |
| COc1ccc2nc3n[nH]c(C)c3c(NCCOCCO)c2c1 | 0.00576 |
| CCCc1cc(C)[nH]c(=O)c1CNC(=O)c1cc(-c2ccc(N3CCN(C(C)C)CC3)nc2)cc2c1cnn2C(C)C | 0.0189 |
| CCN(c1cc(-c2ccc(CN3CCOCC3)cc2)cc(C(=O)NCc2c(C)cc(C)[nH]c2=O)c1C)C1CCOCC1 | 0.0284 |
| COc1cc2c(cc1OCCCN1CCCC1)N=C(N)C21CCC1 | -0.411 |
| C=CC(=O)N1CCC(Oc2cc3c(Nc4ccc(Cl)c(Cl)c4F)ncnc3cc2OC)CC1 | -0.834 |
| CS(=O)(=O)c1ccc(Oc2cc(F)cc(C#N)c2)c2c1[C@H](O)C(F)(F)C2 | 0.7 |
| COC1CCN(C(=O)c2cc(Cc3n[nH]c(=O)c4ccccc34)ccc2F)CC1 | 0.328 |
| O=C(Nc1cccnc1)c1cc(-c2ccnc(F)c2)ccc1OCc1ccccc1 | -0.497 |
| COc1cc(N2CCC(N3CCN(C)CC3)CC2)ccc1Nc1ncc(Cl)c(Nc2ccccc2P(C)(C)=O)n1 | -1.55 |
